Laboratory results: PubChem BioAssay (NCI)
Compounds without any hit were thinned out: in the full panel of roughly 83,000, 20% have a hit.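 Percent growth is the endpoint: 0 to 100 indicates growth inhibition (40 means 60% inhibition), 0 means no net growth, and negative values indicate cell death.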 Unmarked numbers belong to inactive results. The source made the active and inactive calls. The calls were made as follows: active = growth percent below 10; inactive = the rest.

Legend:
Assay in all cases: NCI-60 one-dose screen, 48 h (100 = growth as untreated, 0 = no growth, -100 = all killed)
Settings in all cases: 10 µM unless noted
SR leukemia = system: SR leukemia
RPMI-8226 leukemia = system: RPMI-8226 leukemia
OVCAR-8 ovarian = system: OVCAR-8 ovarian
OVCAR-5 ovarian = system: OVCAR-5 ovarian
OVCAR-4 ovarian = system: OVCAR-4 ovarian
SK-OV-3 ovarian = system: SK-OV-3 ovarian
IGROV1 ovarian = system: IGROV1 ovarian
HS 578T breast = system: HS 578T breast
NCI/ADR-RES ovarian = system: NCI/ADR-RES ovarian
T-47D breast = system: T-47D breast
BT-549 breast = system: BT-549 breast
MDA-MB-435 melanoma = system: MDA-MB-435 melanoma
SW-620 colon = system: SW-620 colon
MCF7 breast = system: MCF7 breast
HCT-116 colon = system: HCT-116 colon
HCC-2998 colon = system: HCC-2998 colon
KM12 colon = system: KM12 colon
OVCAR-3 ovarian = system: OVCAR-3 ovarian

SMILES | growth (SR leukemia) | growth (RPMI-8226 leukemia) | growth (OVCAR-8 ovarian) | growth (OVCAR-5 ovarian) | growth (OVCAR-4 ovarian) | growth (SK-OV-3 ovarian) | growth (IGROV1 ovarian) | growth (HS 578T breast) | growth (NCI/ADR-RES ovarian) | growth (T-47D breast) | growth (BT-549 breast) | growth (MDA-MB-435 melanoma) | growth (SW-620 colon) | growth (MCF7 breast) | growth (HCT-116 colon) | growth (HCC-2998 colon) | growth (KM12 colon) | growth (OVCAR-3 ovarian) [%]
COc1ccc(-c2cc(-c3ccc(OC)cc3)nc(NCCCNc3ccnc4cc(Cl)ccc34)n2)cc1 | 5.81% (active) | 7.42% (active) | -51.3% (active) | 105% | -16.5% (active) | 76.8% | -62.6% (active) | 83.5% | 71.7% | 89.3% | 81.2% | -69.9% (active) | -39.7% (active) | -54.2% (active) | -84.9% (active) | -56.4% (active) | 44.8% | 
COc1ccc(OC)c(Nc2nnc(-c3ccc(Cl)cc3)o2)c1 | 79.7% | 90.4% | 85.5% | 82.4% | 10.5% | 90.7% |  | 51.4% | 71.9% | 59.9% | 81.9% | 84.6% | 86.2% | 91.6% | 31.1% | 104% | 66.4% | 31.8
COc1cccc(Nc2ccnc3[nH]c4ccc([N+](=O)[O-])cc4c23)c1 | 31.5% | 65.2% | 32.2% | 110% | 27.2% | 47.5% |  | 27.8% | 44.4% | 41.8% | 80.3% | -24.4% (active) | 56.5% | 19.7% | 24.5% | 84.8% | 27.2% | 46.9
COC(=O)c1ccc2c(c1)c1c(C)c3ccncc3c(C)c1n2C | -5.73% (active) | 26.8% | 28.8% | 44.9% | 22% | 40% |  | 35.6% | 29.3% | 29.7% | 43.5% | 28.3% | 21% | 8.59% (active) | 10.9% | 61.5% | 23.2% | 39.5
CC(C)=CC(=O)N[C@@H]1CC2CCC3C(CC[C@@]4(C)C3CC[C@@H]4C(C)N(C)C)[C@@]2(C)C[C@@H]1O (some centres not stated) | -39.8% (active) | -2.36% (active) | 81.8% | 81.4% | 11.5% | 81.3% |  | 59.7% | 52.5% | 22.3% | 66.1% | 12.6% | 28.2% | 33.9% | 27.1% | 52% | 38.2% | 46.5
Cc1c(N2CN3C[C@H](C)N4CN(c5c(C)n(C)n(-c6ccccc6)c5=O)CN5C[C@@H](C)N(C2)C3C54)c(=O)n(-c2ccccc2)n1C (some centres not stated) | 38.1% | 96% | 104% | 106% | 103% | 99.2% | 102% | 95.9% | 97.2% | 105% | 113% | 105% | 103% | 94.9% | 96.9% | 106% | 104% | 
CN(CCC#N)c1ccc(/C=C2\NC(=O)NC2=O)cc1 | 102% | 110% | 111% | 98.7% | 102% | 105% | 105% | 88.8% | 93.2% | 112% | 51.4% | 93.1% | 99.8% | 102% | 91.2% | 96.7% | 101% | 
O=C(Cn1nnc2ccccc21)Nc1ccc(-c2nc3ccccc3s2)cc1 | 40.2% | 85.3% | 98.5% | 104% | 72.2% | 104% | 97.5% |  | 96.2% | 66.9% | 86.5% | 95.9% | 94.5% | 28.9% | 97.4% | 93.7% | 91.4% | 
CCOC(=O)N1CCN(S(=O)(=O)c2oc(-c3ccc(Cl)cc3)nc2C#N)CC1 | 4.64% (active) | 67.3% | 70.8% | 106% | 103% | 102% |  | 102% | 102% | 65.4% | 92.2% | 98.6% | -49% (active) | 62.2% | 14.1% | 104% |  | 32.2
O=C(CN1C(=O)/C(=C/c2ccco2)SC1=S)NCCc1c[nH]c2ccc(F)cc12 | 111% | 97.8% | 105% | 105% | 99.7% | 93.7% | 104% | 95.9% | 99.1% | 103% | 97.4% | 104% | 107% | 97.5% | 96.6% | 115% | 101% | 
C=C(CO)[C@@H]1CC[C@]2(COC3CCCCO3)CC[C@]3(C)[C@H](CC[C@@H]4[C@@]5(C)C=C(C=O)C(=O)C(C)(C)[C@@H]5CC[C@]43C)[C@@H]12 (some centres not stated) | -49.9% (active) | -35% (active) | -69% (active) | -75.5% (active) | -63.8% (active) | -95.8% (active) | -78.8% (active) | -52.3% (active) | -37.5% (active) | -80.3% (active) | -88.6% (active) | -83.9% (active) | -64.6% (active) | -73.2% (active) | -89.3% (active) | -87.5% (active) | -43% (active) | 
CC1=CCC[C@@H]2C1(C)CC[C@H](C)[C@@]2(C)CC1=CC(=O)C(SC(C)(C)C)=CC1=O (some centres not stated) | 74% | 64.7% | 91.8% | 68% | 88.5% | 106% |  | 85% | 84.8% | -11.8% (active) | 80.5% | 97.2% | 78.9% | -61.1% (active) | 64% | 96.8% | 93.1% | 84.9
Cc1c2ccccc2nc2c1ccc1cccnc12 | 85.9% | 64.8% | 91.7% | 83.5% | 51.7% | 116% | 15% | 117% | 60.9% | 35.1% | 96.3% | 83% |  | 21.7% | 56.2% | 87.3% | 78.2% | 
O=C1CCC(C(=O)NN(c2ccccc2)c2ccccc2)N1 (configuration not stated) | 19.7% | 17.8% | 103% | 99.2% | 103% | 96.6% | 105% | 95.8% | 111% | 103% | 30.2% | 93.8% | 100% | 98% | 15.5% | 110% | 87.3% | 
O=C1Nc2ccccc2C2c3cccn3-c3ccccc3N12 (configuration not stated) | 49.5% | 82.6% | 86.9% | 96.6% | 84.2% | 84.6% |  | 78.3% | 42.7% | 76% | 82.7% | 7.5% (active) | 49.6% | 60.1% | 78.2% | 77.2% |  | 74.1
O=C(N=Nc1c(O)[nH]c2ccccc12)Nc1ccc(Cl)cc1 | 79.1% | 56.1% | 102% | 86% | 98.2% | 96.5% | 80.2% | 95.1% | 110% | 87.2% | 103% | 95.5% | 90.3% | 76.3% | 94.4% | 99% | 81.1% | 
CCN(CC)CCN(CCN(CC)CC)c1ccccc1 | 111% | 103% | 91.4% | 94.3% | 101% | 92.7% |  | 89.2% | 100% | 89.3% | 54.3% | 103% | 95.8% | 100% | 74.6% | 91.5% | 108% | 109
CC[C@H](CC[C@@H](C)[C@H]1CC[C@H]2[C@@H]3CC[C@@H]4CC(=O)/C(=C\c5ccncc5)C[C@]4(C)[C@H]3CC[C@]12C)C(C)C | 87.5% | 92.2% | 100% | 104% | 110% | 99.7% | 104% | 98.8% | 104% | 100% | 95.2% | 101% | 102% | 95.7% | 103% | 104% | 102% | 
